# The whole screen tested about 220,000 compounds, of which about 530 (0.24%) were called active. The full list was thinned out, with actives kept by preference. Measured potencies and affinities stand elsewhere. A number with no mark means an inactive call. Cut-off read from the data, not from the text of the source: active = inhibition above about 13%; inconclusive = no clear call, values can overlap the other calls; inactive = below that.
# Target: Bifunctional protein GlmU (Mycobacterium tuberculosis (strain ATCC 25618 / H37Rv)) (UniProt P9WMN3)
# Sequence (P9WMN3 whole entry, looked up): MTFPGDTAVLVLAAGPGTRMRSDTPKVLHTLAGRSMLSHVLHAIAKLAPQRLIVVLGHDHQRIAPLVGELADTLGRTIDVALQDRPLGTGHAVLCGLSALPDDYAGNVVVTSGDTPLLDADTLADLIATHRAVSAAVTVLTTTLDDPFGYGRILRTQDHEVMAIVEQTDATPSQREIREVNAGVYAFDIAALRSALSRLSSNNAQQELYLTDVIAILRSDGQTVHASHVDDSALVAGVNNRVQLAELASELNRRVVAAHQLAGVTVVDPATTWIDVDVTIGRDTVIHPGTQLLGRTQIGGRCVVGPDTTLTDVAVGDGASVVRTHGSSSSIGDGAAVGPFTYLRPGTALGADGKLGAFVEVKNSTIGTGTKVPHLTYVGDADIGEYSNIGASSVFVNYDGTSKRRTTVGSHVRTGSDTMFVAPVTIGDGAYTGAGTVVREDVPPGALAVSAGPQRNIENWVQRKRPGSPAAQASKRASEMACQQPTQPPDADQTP
# Experiment: inhibition of mycobacterial GlmU enzyme – biochemical, glucosamine-1-phosphate acetyltransferase (AID 1376);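 note: 0% = complete reaction with vehicle and 100% = reaction without substrate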
# Conditions: M. tuberculosis GlmU acetyltransferase enzyme assay; hits give high values;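 tested at 30 µM in the primary screen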
row,SMILES,inhibition
1,CCS(=O)(=O)N1CCN(CC(=O)NC2CCCCC2)CC1,2.03%
2,CN(C)c1ccc(/C=C2\C(=N)N3C(=NC2=O)Sc2cc(S(C)(=O)=O)ccc23)cc1,-6.57%
3,O=C(NCCCn1ccnc1)C1CC(c2ccccc2Cl)=NO1 (stereo unspecified),-2.77%
4,C/C=C(/C)C(=O)Nc1cccc(C2=NOC3(C2)C[C@H](C(N)=O)N(C(=O)COc2ccc(Cl)cc2)C3)c1 (stereo partly specified),-3.89%
5,Cc1cccc(N2C(=O)NC(=O)/C(=C/c3ccc(-c4ccc(C(=O)O)c(Cl)c4)o3)C2=O)c1,-1.08%
6,Cc1ccc(N2CC(C(=O)NCCC(C)C)CC2=O)cc1 (stereo unspecified),1.29%
7,C/C(=N\NC(=O)c1ccccc1)c1ccccc1Br,3.08%
8,CCc1cc2c(SCC(=O)c3ccccc3)ncnc2s1,-3.16%
9,Cc1nc(-c2ccccc2Cl)sc1C(=O)/C=C/N(C)C,-0.01%
10,Cc1ccc(NC(=O)/C(C#N)=C/c2ccc(Sc3nc(C)cc(C)n3)o2)cc1,19.7% (active)
11,COc1cc(CNCc2c[nH]c3ccccc23)cc(OC)c1,0.77%
12,O=C(Nc1ccc(Cl)cc1)N1CCN(c2ccccc2)CC1,-0.29%
13,O=C1CC(NCc2ccccc2)C(=O)N1c1ccc(F)cc1 (stereo unspecified),-3.58%
14,COc1ccc(OCCC(=O)OCC(=O)NCCC2=CCCCC2)cc1,-0.76%
15,COC(=O)c1[nH]nc(C(=O)OC(C)(C)C)c1-c1ccccc1,13.6% (active)
16,CCOc1c(O)ccc(/C=C2\SC(=S)NC2=O)c1[N+](=O)[O-],12.8% (active)
17,CNC(=O)c1ncoc1-c1ccc(Cl)cc1,-1.29%
18,Cc1cc(C(F)F)n2ncc(C(=O)NCc3ccc(F)cc3)c2n1,3.5%
19,Cc1ccc(NC(=O)N2CCC(NC(=O)C(C)(C)C)CC2)cc1,2.86%
20,N#C/C(=C\c1ccc([N+](=O)[O-])o1)c1nc2ccccc2[nH]1,-6.95%
21,Oc1ccc(O)c(Cc2nc3ccccc3[nH]2)c1,14.4% (active)
22,COc1ccc(Sc2ccc(/C=C3\C(=O)NN(c4ccccc4)C3=O)o2)cc1,7.34%
23,COc1ccc(S(=O)(=O)N2CCOCC2)cc1NC(=O)COC(=O)c1ccc(C)s1,0.67%
24,CC(=O)Nc1ccc(/C=C(\C#N)C(=O)NC2CCCCC2C)cc1 (stereo unspecified),3.98%

row,SMILES,inhibition
1,Cc1ccccc1C(=O)N1CCN(c2ccc(NC(=O)c3ccc4c(c3)OCO4)cc2)CC1,-4.66%
2,Cc1ccc(-c2nc3ccccc3s2)cc1NC(=S)NC(=O)/C=C/c1ccco1,3.24%
3,CN(C)S(=O)(=O)c1ccc(C(=O)N2CCOCC2)cc1,9.61%
4,CC(=O)Nc1ccc(NC(=O)COC(=O)[C@@H](NC(=O)c2ccc(F)cc2)C(C)C)cc1,-1.53%
5,Cc1c(C(=O)O)cccc1-n1c(C)cc(/C=N/Nc2ccc([N+](=O)[O-])cn2)c1C,3.53%
6,CCSc1nc2ccccc2c(=O)n1C1CCOC(C)(C)C1 (stereo unspecified),7.35%
7,CCC(Oc1ccccc1)C(=O)NCc1ccc(S(N)(=O)=O)cc1 (stereo unspecified),1.79%
8,CCCCn1c(SCC(=O)NCc2ccccc2)nc2ccc(N3CCOCC3)cc2c1=O,14.2% (active)
9,COc1ccc(-c2ccc(-c3noc(-c4ccccc4)n3)c(OC)n2)cc1,6.47%
10,COc1ccc(S(=O)(=O)NNC(=O)c2csc(-n3nc(C)cc3C(F)(F)F)n2)cc1OC,2.2%
11,Cc1ccc(N=c2ssnc2Cl)cc1,17.6%
12,Cc1ccc(NC(=O)C2c3ccccc3Oc3ccccc32)nc1,-2.94%
13,Cc1nn(-c2ccccc2)c(=S)c2ccccc12,-0.11%
14,CCOc1cc2c(cc1C=O)OC(C)C2 (stereo unspecified),-3.18%
15,Cc1ccc(/C=C2/NC(=O)N(c3ccccc3)C2=O)o1,-0.29%
16,Cc1cc(=O)cc(C)n1-c1ccc(Cl)cc1,1.93%
17,CC(C)C1NC(=S)N(C2CCCCC2)C1=O (stereo unspecified),1.15%
18,Cc1cccc(-n2ncc3c(N(CCO)CCO)ncnc32)c1,2.36%
19,O=[N+]([O-])c1cc(Cl)cc(/C=N/Nc2nc3ccccc3s2)c1O,0.98%
20,COC1=C(OC)C(=O)C(CCCCCCCCCCO)=C(C)C1=O,-5.02%
21,CC1CN(C(=O)c2ccncc2)CC(C)O1 (stereo unspecified),2.56%
22,Cc1nnc(SCC(=O)Nc2ccc(-c3nc4ccccc4s3)cc2)s1,6.16%
23,COc1ccc(/C=N/NC(=O)c2ccc(Cl)c(S(N)(=O)=O)c2)cc1OCC(N)=O,2.57%
24,CCc1sc(-c2ccccc2)nc1C(=O)OC,-3.08%

row,SMILES,inhibition
1,O=C(CCC1CCCCC1)Nc1c2c(nn1-c1ccc(F)cc1)CS(=O)C2 (stereo unspecified),-0.99%
2,CSC1=NSC2=NC(=O)/C(=C\c3coc4ccccc4c3=O)C(=N)N12,7.97%
3,CN1CCN(c2nc3ccccc3c(=O)n2-c2ccccc2)CC1,2.07%
4,Cc1[nH]oc(=O)c1N=Nc1ccccc1,8.43%
5,O=c1[nH]c(CSc2ncc(C(F)(F)F)cc2Cl)nc2cc(C(F)(F)F)ccc12,-1.09%
6,Cc1ccc2c(c1C)NC(C(=O)O)C1CC=CC21 (stereo unspecified),13.2% (active)
7,Cc1cc(C(=O)CSc2n[nH]c(N)n2)c(C)n1-c1ccc(F)cc1,13% (active)
8,CN(C(=O)CC(=O)Nc1ccc(Cl)c(Cl)c1)c1ccccc1,0.26%
9,COCCn1c(Cc2ccccc2)nnc1SCC(=O)Nc1ccccc1,2.41%
10,CCc1ccc2oc(C(=O)Nc3ccc(S(N)(=O)=O)cc3)c(C)c2c1,1.87%
11,CC(C)(C)C(=O)COC(=O)c1cccc(NC(=O)c2ccco2)c1,3.57%
12,S=c1[nH]nc(COc2ccc(Cl)cc2)o1,13.3% (active)
13,O=C(O)c1cccc(N/N=C/c2cccs2)c1,4.35%
14,COc1cc(/C=C2\CC/C(=C\c3cc(OC)c(O)c(OC)c3)C2=O)cc(OC)c1O,14.3% (active)
15,CNS(=O)(=O)c1cccc(C(=O)OCC(=O)Nc2ccc(N3CCCCC3)cc2)c1,-3.94%
16,CCOc1ccccc1Cn1c(=O)sc2ccccc21,-0.39%
17,Cc1nc2cc(NC(=O)NCc3ccc4c(c3)OCO4)ccc2o1,0.01%
18,CCN(C(=O)c1cc2c(=O)[nH]c3ccc(C)cc3c2s1)c1cccc(C)c1,0.79%
19,COc1cccc(C(=O)CSc2nnc(-c3cccs3)o2)c1,4.7%
20,CCOC(=O)c1c(NC(=O)CN2CCCCC2)sc(CN(C)C)c1-c1ccccc1,-2.86%
21,CCOC(=O)C1CCN(c2c(NCc3ccc(N(C)C)cc3)c(=O)c2=O)CC1,14.4% (active)
22,CCCSC1=N/C(=C\c2ccsc2)C(=O)S1,-1.15%
23,O=C(c1nnsc1S(=O)(=O)c1ccc(Cl)cc1)N1CCOCC1,0.93%
24,O=C(O)C(Cc1ccccc1)N1C(=O)/C(=C/c2cccc3ccccc23)SC1=S (stereo unspecified),3.53%

row,SMILES,inhibition
1,Cc1cnc(C)c(N2CCC(C(=O)NC(C)c3cccs3)CC2)n1 (stereo unspecified),13.1% (active)
2,C=CCOc1c(CNc2cccc(C(=O)O)c2)cccc1OCC,17.6% (active)
3,O=c1[nH]nc(SCc2nnc(-c3cccc(Cl)c3)o2)n1C1CCCCC1,1.07%
4,CC(C)(C)OC(=O)N/N=C/c1c[nH]c2ccccc12,2.23%
5,COc1ccc(S(=O)(=O)N(C)CC(=O)Nc2ccc3c(c2)OCO3)cc1OC,-3.21%
6,CC(=O)c1ccc(N2CCN(C(=O)/C=C/c3ccc4ccccc4n3)CC2)cc1,0.1%
7,Cc1cc2c(o1)CC(C)(C)CC2=O,1.91%
8,Cc1cccc(Sc2c([N+](=O)[O-])ncn2C)c1,4.72%
9,CC(=O)c1ccc2c(c1)C1C=CCC1C(c1ccc(S(=O)(=O)N3CCOCC3)cc1)N2 (stereo unspecified),0.66%
10,O=C(O)C(c1ccccc1)C(c1ccccc1)c1ccccc1 (stereo unspecified),2.54%
11,COc1cc(CNn2cn[nH]c2=S)cc(Cl)c1OCc1ccccc1,-2.33%
12,COc1ccc(-c2c3c(=O)n(C)c(=O)n(C)c3cn2-c2ccccc2)cc1,-0.39%
13,CC(C)C1Oc2cc3oc(=O)ccc3cc2C1=O (stereo unspecified),0.4%
14,Cc1ccc2c(c1)sc1nc(=O)n(-c3ccccc3)c(=O)n12,4.71%
15,Cc1ccnc(NC(=O)c2ccc3c(c2)S(=O)(=O)c2ccccc2C3=O)c1,1.48%
16,O=C(COC(=O)c1ccc(S(=O)(=O)N2CCCC2)cc1)Nc1ccc(N2CCOCC2)cc1,-1.26%
17,COc1cc(/C=N/Nc2nc3ccccc3s2)cc([N+](=O)[O-])c1O,13.2% (active)
18,CCCS(=O)(=O)N1CCC(C(=O)N2CCN(Cc3ccccc3)CC2)CC1,30.1% (active)
19,O=[N+]([O-])c1cccc(CSc2cccc[n+]2[O-])c1,6.55%
20,O=C(/C=C/c1ccco1)NC(=S)Nc1cccc(-c2nc3ccccc3s2)c1,-0.02%
21,COc1ccc(Nc2nnc(SCc3cc([N+](=O)[O-])cc4c3OCOC4)s2)cc1,-5.67%
22,O=C(COC(=O)c1cccs1)NCC1CCCCC1,-4.05%
23,C=CCN1C(=O)/C(=C/c2ccc(OC(C)=O)c(OCC)c2[N+](=O)[O-])SC1=S,-0.95%
24,CC1=C(C(=O)Nc2ccccc2)C(c2cccs2)n2nnnc2N1 (stereo unspecified),-3.97%

# From PubChem BioAssay AID1376 (SRMLSC, 2008)
